Consider 58 compounds from PubChem BioAssay AID652067 (The Scripps Research Institute Molecular Screening Center, 2013).

In all, about 370,000 compounds went through this assay and about 5,400 (1.5%) were called active. The sample as a whole holds a higher share of actives than the screen did. A number with no mark means an inactive call.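 Rule for the calls: active = activation above the mean of all tested compounds plus 3 SD (cut at about 5.5% in these data); inactive = the rest.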

This assay deals with DAF-12 nuclear receptor (Haemonchus contortus). The assay is described as follows: H. contortus DAF-12 nuclear receptor activators, primary screen, cell-based, luminescence, HEK293, lit1-tk-luc reporter (AID 652067).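 Note: 100% = response to 3 µM Δ7-dafachronic acid high control.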 The settings on record: HEK293 hcDAF-12 lit1-tk-luc reporter, at 6.8 µM, hits give high values, 0% DMSO, 100% Δ7-dafachronic acid.
On to `COC(=O)[C@]12C[C@H](CC(=O)NCc3cccs3)C(=O)N(CCc3ccc(OC)c(OC)c3)C1=C[C@H](C(C)C)O[C@@H]2C1CC1`, for which the activation is -3.12%.

As to `CC(C)(C)OC(=O)NCCc1ccccc1/C=C/S(=O)(=O)NCc1ccc(F)cc1`, the activation was -3.18%.

On to `Nc1[nH]c(C(=O)c2ccccc2)c(-c2ccc(Cl)cc2Cl)c1C(=O)c1ccccc1`, for which the activation was -1.47%.

`O=c1[nH]c2ccccc2s1`: the activation was 1.16%.

`COc1ccccc1NC(=O)c1cc(Cl)nnc1Cl`: the activation was 1.71%.

Turning to `N/C(Cc1ccc([N+](=O)[O-])cc1)=N\OC(=O)COc1ccc2ccccc2c1`, the activation was -2.58%.

In the case of `CCN1C(=O)N[C@@H]2C[C@H](C(=O)N3CCCC3)[C@H](C)[C@H](c3ccccc3)C[C@@H]21`, the activation is 0.19%.

Consider `Cc1nc2c(OCc3ccc(Cl)cc3Cl)cccn2c1N(C)CC1CC1`, for which the activation was -1.39%.

Regarding `Cc1ccnc(Nc2nc3ccccc3s2)n1`, the activation is 9.2% (active).

On to `CN(Cc1ccccc1Cl)C(=O)C1CCC(=O)N(CCc2cccc(F)c2)C1` (stereo not drawn), for which the activation is -0.75%.

As to `Cc1cccc(NC(=O)Nc2ccc3c(c2)OCO3)n1`, the activation is 8.33% (active).

Consider `CN(C(=O)CSc1nnc(Nc2ccccc2)s1)C1CCS(=O)(=O)C1` (stereo not drawn), for which the activation is -0.76%.

Consider `Cc1ccc(NC(=O)c2cnc(SCC(=O)NCC3CCCO3)n(C)c2=O)cc1` (stereo not drawn), for which the activation is 5.83% (active).

Consider `CCCCCCCCN1C(=O)[C@@H](CC(=O)NCc2ccc(C)o2)C[C@@]2(C(=O)OC)C1=C[C@H](C(C)(C)C)O[C@@H]2C`, for which the activation is 0.67%.

For `Nc1[nH]c(C(=O)c2ccc(Br)cc2)c(-c2ccc3c(c2)OCO3)c1C(=O)NCCc1c[nH]c2ccccc12`, the activation was 0.26%.

For `CSc1nc2nc3c(c(=O)n2[nH]1)CCC3`, the activation was 0.72%.

For `C=CCN1C(C(=O)OC)CN(Cc2cn(Cc3ccccc3)nn2)CCS1(=O)=O` (stereo not drawn), the activation was 1.4%.

As to `CCC(=O)c1cn(CCOc2ccccc2OC)c2ccccc12`, the activation is -2.5%.

Regarding `C[C@H](NC(=O)c1ccccc1)C(=O)OCC(=O)c1c[nH]c2ccccc12`, the activation is 4.62%.

For `O=C(NCc1ccccc1)[C@H]1CCCN1C(=O)[C@H]1CCCN1C(=O)c1cc(F)cc(F)c1`, the activation is 0.44%.

As for `COc1cccc(Cn2cc(COC(=O)Nc3ccc(F)cc3)nn2)c1`, the activation is -2.13%.

Take `CCOC(=O)C1CCN(C(=O)C(C)(C)NC(=O)Nc2ccccc2Cl)CC1`: the activation was -0.1%.

Consider `CC(C)n1c(NCc2c[nH]c3ccccc23)nc2ccccc21`, for which the activation was 1.49%.

With `Cc1nc2ccc(S(=O)(=O)NCC(=O)O)cc2s1`, the activation was -0.41%.

With `NC(=O)c1ncn([C@@H]2O[C@H](C(=O)O)[C@@H](O)[C@H]2O)n1`, the activation is -0.43%.

Take `Fc1ccccc1/C=N/Nc1cc(N2CCCCC2)ncn1`: the activation is 5.99% (active).

Regarding `O=C(CN1CCCCCC1)Nc1ccc(Cl)cc1F`, the activation was -0.52%.

For `COC(=O)C1=C(C)N(Cc2cccc(C(F)(F)F)c2)C(=NCc2cccc(C(F)(F)F)c2)NC1c1ccccc1C(F)(F)F` (stereo not drawn), the activation is -2.22%.

As for `O=C(Nc1ccccc1C(F)(F)F)c1cc(-c2ccc(O)cc2)on1`, the activation was -0.51%.

Consider `C[C@@H]1ON(C)[C@H]2C[C@H]3c4cc(N5CCOCC5)ccc4CCN3C[C@@H]12`, for which the activation is -1.8%.

As for `O=C(COc1ccccc1Cl)Nc1ccc(C(=O)c2ccc(C(=O)O)cc2)cc1`, the activation is -0.48%.

For `COc1ccc(N2CCN(CCNS(=O)(=O)c3ccc(C(C)(C)C)cc3)CC2)cc1`, the activation was -4.56%.

In the case of `Oc1c(Cl)cc(Cl)cc1/C=N/c1ncn[nH]1`, the activation was -0.22%.

Turning to `CC(c1c[nH]c2ccccc12)c1c(-c2ccccc2)n(C)c2ccccc12` (stereo not drawn), the activation is 3.35%.

Take `Oc1ccc(Cl)cc1/C=N/c1nc2ccccc2[nH]1`: the activation was 5.95% (active).

Turning to `C=CCN1C(=O)[C@H](CC(=O)NCCCN2CCCC2=O)[C@@]2(C(=O)OCC)CCCC=C12`, the activation is -0.18%.

Regarding `O=C(OCC(=O)c1c[nH]c2ccccc12)c1cccc(O)c1`, the activation is 8.68% (active).

On to `N/C(=N\OC(=O)CCC1CCCCC1)c1ccccn1`, for which the activation was 4.24%.

Turning to `COc1ccc2c(c1)N(C)/C(=C1/SC(=S)N(NC(C)=O)C1=O)S2`, the activation was -1.24%.

As to `O=C(Nc1ncccc1O)c1ccc(S(=O)(=O)N2CCCC2)cc1`, the activation was 1.37%.

Take `Cc1cc(C)nc(NC(=S)N2CCN(c3ccc(C(F)(F)F)cn3)CC2)c1`: the activation is -1.92%.

Take `Cc1ccsc1C(=O)N/N=C/c1ccc([N+](=O)[O-])cc1`: the activation is 6.15% (active).

As for `COC1=NC2=NCCN2C(OC)=N1`, the activation is 0.26%.

On to `O=C(C(=O)N1CCC(CNC(=O)c2cccnc2Cl)CC1)c1cccs1`, for which the activation was -0.06%.

For `Cc1ccc(-c2nnc(SCC(=O)Nc3ccc(Oc4ccccc4)cc3)n2Cc2ccco2)cc1`, the activation is -2.76%.

With `c1csc(-c2nnc(SCc3nc4ccccc4[nH]3)o2)c1`, the activation is 0.87%.

Consider `CN(CCO)c1ccc(/C=N/Nc2nncc3ccccc23)cc1`, for which the activation is 5.57%.

For the compound `Cc1cccc(NC(=O)/C=C/c2ccc3c(c2)OCO3)n1`, the activation is 5.86% (active).

For `Cc1cc(OC(=O)NCCc2ccc(F)cc2)ccc1F`, the activation was -1.94%.

Consider `CC(C)[C@@H](C)/C=C/[C@@H](C)[C@H]1CC[C@@H]2[C@]1(C)CCC1[C@]23C=C[C@]2(C[C@@H](O)CC[C@]12C)N(c1ccc([N+](=O)[O-])cn1)O3` (stereo partly drawn), for which the activation is -0.59%.

Take `CCOC(=O)CNC(=O)N(C)[C@H]1C[C@H]2c3[nH]c4c(-c5ccc6c(c5)OCO6)cccc4c3CCN2C(=O)[C@H]1[C@H](C)O`: the activation was -1.87%.

As to `COC(=O)[C@]12C[C@H](CC(=O)NCCc3ccccc3OC)C(=O)N(Cc3ccco3)C1=C[C@H](C(C)C)O[C@@H]2C1CC1`, the activation was -3.62%.

Consider `Cc1ccc(-n2cc3ccc([N+](=O)[O-])cc3n2)cc1`, for which the activation is 9.08% (active).

In the case of `Cc1ccccc1CN1CCCCC(NC(=O)Nc2ccccc2F)C1=O` (stereo not drawn), the activation is -3.94%.

In the case of `COc1ccc(-c2noc(CCC(=O)N3CCN(c4cccc(C)c4)CC3)n2)cc1`, the activation was -0.53%.

On to `O=C(NC1CCCCC1)C(c1cc2ccccc2o1)n1c(=O)c(-c2ccco2)nc2ccccc21` (stereo not drawn), for which the activation was 9.06% (active).

Consider `COC(CNC(=O)[C@H](Cc1ccccc1)NC1(C(=O)NC2CCCCC2)CCCCC1)OC`, for which the activation is 0.68%.

Take `CC(=O)C1C(c2ccc(Cl)cc2)c2c(n[nH]c2C)CC1(C)O` (stereo not drawn): the activation was -0.09%.
